Bioassay records (PubChem)
Mtb betalactam: beta-lactam sensitization of Mtb H37Rv; 0.27% of 330,000 active; M. tuberculosis H37Rv growth with meropenem, percent inhibition; inhibition, % at 25 µM; call rule not given here;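 also: growth measured after seven days incubation then overnight dye step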
FadD28 FP inh: inhibitors of Mycobacterium tuberculosis FadD28 bisubstrate binding. FadD28 bisubstrate probe binding, fluorescence polarization. inhibition, % at 12.5 µM. 0.22% of 360,000 active; in the data active = inhibition above about 8.5%, passing the limit was not always enough
UGM FP inh: Mtb UDP-galactopyranose mutase inhibition; P9WIQ1; purified UGM, fluorescence polarization probe displacement; inhibition, % at 10 µM; 0.06% of 320,000 active; AID 504406; in the data active = inhibition above about 10%, passing the limit was not always enough
FBA Mtb inh: inhibits M. tuberculosis FBA enzyme; purified M. tuberculosis FBA, fluorescence read-out; 2.3% of 360,000 active; inhibition, % at 1 µM; P9WQA3; in the data active = inhibition above about 27%
GDH-TPI inh: GDH-TPI coupled enzyme inhibition counter-screen; AID 588335; 1.2% of 360,000 active; inhibition, % at 4.8 µM; GDH-TPI coupled enzyme counterscreen, NADH absorbance; in the data active = inhibition above about 30%
Rv3671c inh: inhibits the M. tuberculosis serine protease Rv3671c. AID 2606. P9WHR9. 0.048% of 320,000 active. inhibition, % at 5.96 µM; in the data active = inhibition above about 38%;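 also: extracellular domain of Rv3671c used as enzyme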
Target sequence (P9WHR9 whole entry, looked up, the tested form may be a part): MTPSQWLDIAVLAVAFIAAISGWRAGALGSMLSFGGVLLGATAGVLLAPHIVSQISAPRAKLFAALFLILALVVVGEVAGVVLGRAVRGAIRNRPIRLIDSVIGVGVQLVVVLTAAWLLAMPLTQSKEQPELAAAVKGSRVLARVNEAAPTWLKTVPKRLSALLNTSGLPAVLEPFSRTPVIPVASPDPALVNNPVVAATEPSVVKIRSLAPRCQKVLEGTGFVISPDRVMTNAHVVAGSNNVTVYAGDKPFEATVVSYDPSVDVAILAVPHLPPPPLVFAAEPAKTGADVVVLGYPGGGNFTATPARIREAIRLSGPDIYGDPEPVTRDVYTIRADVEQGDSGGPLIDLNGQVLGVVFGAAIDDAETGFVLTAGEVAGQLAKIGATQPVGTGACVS
Of the large screens only hits and unclear results are named; the others gave an inactive call. Rows were chosen to be rich in hits. Some 3.7% of all compounds tested hit in one or more screens of this group.

Cn1cnnc1SCc1ccc(C(=O)N=Nc2c(O)n(C)c3ccccc23)cc1	GDH-TPI inh 33
COc1ccc(-c2cc(C(=O)NCC3CCCCC3)[nH]n2)c(C)c1	none (no result: Mtb betalactam, UGM FP inh, Rv3671c inh)
c1ccc(-c2ccc(C3=Nn4c(nnc4-c4cc(-c5ccccc5)n[nH]4)SC3)cc2)cc1	GDH-TPI inh 44
COc1ccc2c(c1OC)C(=O)N1N=C(c3ccccc3)CC21 (configuration not stated)	none
CC1=C(C(=O)N(C(C)C)C(C)C)CC(CC(=O)NC2CC2)C(=O)N1CCCN1CCCC1=O (configuration not stated)	none (no result: Mtb betalactam, UGM FP inh, GDH-TPI inh, Rv3671c inh)
Cc1cc(NCCCO)n2c(nc3ccccc32)c1C#N	FBA Mtb inh 181
COc1cc(C(=O)C(=O)c2ccc(OC)c(OC)c2)ccc1O	GDH-TPI inh 31.6 (no result: Mtb betalactam, UGM FP inh, Rv3671c inh)
O=C1NC(Cc2ccccc2)c2nc3ccc(F)cc3c(=O)n2-c2cc(Cl)ccc21 (configuration not stated)	none (no result: FadD28 FP inh, FBA Mtb inh, GDH-TPI inh)
N#Cc1c(-c2ccc(Cl)cc2)c2c([nH]c1=O)-c1ccccc1OC2	FBA Mtb inh 183.8
Cc1cn([C@H]2C[C@H](O)[C@@H](CCC(=O)NCc3ccc(N(C)C)cc3)O2)c(=O)[nH]c1=O	none (no result: Mtb betalactam, UGM FP inh, Rv3671c inh)
Cc1cc2c(c(SCC#N)n1)C(=O)OC2	none
Cn1ccsc1=NC(=O)c1ccc(Cl)cc1	none
COc1ccc(/C=C\c2nc(=O)c3ccccc3o2)cc1	none (no result: Mtb betalactam, UGM FP inh, Rv3671c inh)
COc1ccc(CNC(=O)C2CCN(S(=O)(=O)c3c(C)noc3/C=C/N(C)C)CC2)cc1	GDH-TPI inh 45.0
CCCOc1ccc(F)cc1-c1cc(C(=O)NC(C)C)[nH]n1	none (no result: Mtb betalactam, UGM FP inh, Rv3671c inh)
CCN(c1ccccc1)S(=O)(=O)c1cc(C(=O)OC2CCOC2=O)ccc1C (configuration not stated)	none
CC1CN(S(=O)(=O)c2cccc(C(=O)OCc3cc(=O)oc4cc(O)ccc34)c2)CC(C)O1 (configuration not stated)	none
COC(=O)/C(=N/Nc1ccccc1)N1CCCc2ccccc21	GDH-TPI inh 34 (no result: UGM FP inh)
COc1ccccc1-c1c(C)oc2c(CN3CCOCC3)c(O)ccc2c1=O	FBA Mtb inh active
CC(=O)Nn1cnc2c(c1=O)C1(CCCCC1)Cc1ccccc1-2	none
CCc1ccc(/C=N/NC(=O)c2nnn(-c3nonc3N)c2C(C)C)cc1	none
NC(=O)c1ncn([C@@H]2O[C@H](CNCc3ccc(OCC(=O)Nc4ccccn4)cc3)[C@@H](O)[C@H]2O)n1	none (no result: Mtb betalactam, UGM FP inh, Rv3671c inh)
CCOc1ccccc1-c1c2cc(O)c(=O)cc-2oc2cc(O)c(O)cc12	FadD28 FP inh 130.7 (no result: Mtb betalactam, UGM FP inh, Rv3671c inh)
COc1ccccc1Oc1c(C)oc2c(CN(C)C)c(O)ccc2c1=O	FBA Mtb inh active
N=c1c(C(=O)NC2CCCC2)cc2c(=O)n3ccccc3nc2n1C1CCCC1	FBA Mtb inh 123
Cc1cc(NCCOCCO)n2c(nc3ccccc32)c1C#N	FBA Mtb inh active
COC(=O)c1sccc1-c1ccc(C(=O)Nc2cccnc2)o1	GDH-TPI inh 34
CN(C)c1ccc2nc3c(=O)[nH]c(=O)nc-3n(CC(O)C(O)C(O)CO)c2c1 (configuration not stated)	UGM FP inh 61
CC1(C(=O)Nc2cccc3c2CCCC3)CCN1C(=O)c1cccc(F)c1 (configuration not stated)	none (no result: Mtb betalactam, UGM FP inh, Rv3671c inh)
O=[N+]([O-])c1nc2ccccc2[nH]1	none (no result: Mtb betalactam, UGM FP inh, Rv3671c inh)
NC(=O)c1cc2ccccc2oc1=NCc1ccccc1	none
CC(C)N(Cc1c(O)ccc2c(=O)c(-c3ccc(Cl)cc3)coc12)C(C)C	none
Cc1ccccc1C(=O)N=c1c(C#N)cc2c(=O)n3cccc(C)c3nc2n1Cc1ccco1	none (no result: FadD28 FP inh, FBA Mtb inh, GDH-TPI inh)
Cc1cccn2c(=O)c3cc(C#N)c(=NC(=O)c4ccncc4)n(CCCOC(C)C)c3nc12	none
O=C(O)c1cnnc2ccccc12	none (no result: Mtb betalactam, UGM FP inh, Rv3671c inh)
NC(=O)c1cccc2c1-c1ccccc1/C2=N/NC(N)=S	Mtb betalactam inconclusive, GDH-TPI inh 41
CC(=O)N(C)c1ccc(N=Nc2ccc3ncccc3c2)cc1	GDH-TPI inh 56 (no result: Mtb betalactam, UGM FP inh, Rv3671c inh)
CC1CN(C(=O)COC(=O)c2cncc(Br)c2)CC(C)O1 (configuration not stated)	none (no result: Mtb betalactam, UGM FP inh, Rv3671c inh)
N#C/C(=C\c1ccc(Cl)cc1)c1nc2ncccc2[nH]1	GDH-TPI inh 39
COc1ccc(/C=N/Nc2nc3ccccc3o2)cc1O	none
COc1ccc(-c2c(C)oc3c(CN4CCCCC4C)c(O)ccc3c2=O)cc1 (configuration not stated)	FBA Mtb inh 174
COc1ccc(-c2nc(C#N)c(NCCCN(C)C)o2)cc1OC	FBA Mtb inh active
CC1OC23CCCCC2C(C#N)(C(=N)O3)C1(C#N)C#N (configuration not stated)	none
O=C(COC(=O)c1ccc([N+](=O)[O-])o1)NC1CCCC1	UGM FP inh 21
